# High-throughput results from PubChem BioAssay.
# Hits are enriched below; roughly 0.96% of the tested compounds scored in any of these assays.
# TRPV1 ag: agonists of human vanilloid receptor 1 (TRPV1) | Q8NER1 | TRPV1-expressing cells, Fluo-8 calcium influx, agonist mode | activation, % at 8.33 µM | 320,000 compounds, 0.19% hits | AID 540275; in the data active = activation above about 80%; inconclusive = between about 30% and that limit; note: 0% is about no effect
# Target sequence (Q8NER1 whole entry, looked up): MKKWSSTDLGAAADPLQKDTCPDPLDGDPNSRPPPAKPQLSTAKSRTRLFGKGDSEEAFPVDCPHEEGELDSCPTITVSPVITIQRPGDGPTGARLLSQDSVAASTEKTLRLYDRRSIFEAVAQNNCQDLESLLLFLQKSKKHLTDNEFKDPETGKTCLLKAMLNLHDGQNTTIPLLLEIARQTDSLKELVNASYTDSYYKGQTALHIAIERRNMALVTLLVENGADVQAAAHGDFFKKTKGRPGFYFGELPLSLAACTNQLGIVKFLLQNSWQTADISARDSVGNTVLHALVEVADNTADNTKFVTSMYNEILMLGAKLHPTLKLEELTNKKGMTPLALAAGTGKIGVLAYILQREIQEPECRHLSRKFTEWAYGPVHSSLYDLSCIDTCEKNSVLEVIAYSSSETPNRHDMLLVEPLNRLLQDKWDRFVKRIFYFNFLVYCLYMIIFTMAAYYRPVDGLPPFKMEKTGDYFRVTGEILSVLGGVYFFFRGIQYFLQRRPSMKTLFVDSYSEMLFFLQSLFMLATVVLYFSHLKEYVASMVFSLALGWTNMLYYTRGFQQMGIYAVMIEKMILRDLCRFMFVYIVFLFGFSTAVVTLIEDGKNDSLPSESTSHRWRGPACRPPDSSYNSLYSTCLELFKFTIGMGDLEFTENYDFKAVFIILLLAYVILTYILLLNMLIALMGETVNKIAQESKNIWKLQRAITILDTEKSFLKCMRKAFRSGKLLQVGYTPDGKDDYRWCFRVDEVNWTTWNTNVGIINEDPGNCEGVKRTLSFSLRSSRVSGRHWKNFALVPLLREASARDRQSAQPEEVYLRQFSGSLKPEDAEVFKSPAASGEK
#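 Cells expressing TRPV1 were dye-loaded with Fluo-8 and read kinetically: 10 s baseline, 3 min after compound (agonist portion), then 2 min after EC20 capsaicin (allosteric enhancer portion). Calcium-bound dye fluorescence at 480/520 nm.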
# TRPML1 blocker: inhibitors of human TRPML1 channel. TRPML1-inducible cells, Ca2+ dye fluorescence, FDSS; hits give low values; inhibition of EC80 agonist-evoked calcium signal. activity change, negative = inhibition, % (no concentration beside the values). 390,000 compounds, 0.02% hits; in the data active = activity change below about -50%; inconclusive = between about -30% and that limit;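 note: stimulus is agonist 54-4 at its EC80 concentration; % is set by controls: 0 for no effect and ±100 for the full control effect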
#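 TRPML1-DL cells, Tet-induced overnight (~16 h, 37 °C) at 1,500 cells/well, were loaded with Ca8 no-wash dye plus quencher for 45-90 min at room temperature. Compounds were pinned during FDSS kinetic reading; agonist 54-4 at EC80 (4 uM final) then added.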
# TRHR agonist: activates the human TRH receptor; P34981; TRHR cells, calcium flux fluo-8, FDSS agonist mode; activation, % at 2 µM; 360,000 compounds, 0.18% hits; AID 493084; in the data active = activation above about 30%; note: 0% is about no effect
#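 In this calcium-flux screen, cells bearing human TRHR are dye-loaded with fluo-8, baselined for 10 cycles, then exposed to library compounds; positive kinetic calcium responses during the agonist phase mark hits, with TRH as control.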
# TRPML1 ag: agonists of human TRPML1 channel; Q9GZU1; TRPML1-expressing cells, Ca2+ dye fluorescence, FDSS; activation, % (no concentration beside the values); 410,000 compounds, 0.12% hits; AID 624414; in the data active = activation above about 50%; inconclusive = mostly about 30% to 49%; note: 0% is about no effect
#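 Agonist activity was taken from a 110 s kinetic Ca2+ dye read on the FDSS after pinning compounds onto TRPML1-DL cells. The cells were seeded at 1,500/well with Tet inducer, incubated about 16 h, then dye-loaded at room temperature.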
# TRHR enhancer: TRH receptor (human) allosteric enhancement | 360,000 compounds, 0.66% hits | AID 493056 | enhancement, % at 2 µM | TRHR cells, fluo-8 calcium fluorescence, EC20 TRH enhancement; in the data active = enhancement above about 30%; note: 0% is about no effect
#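 TRHR-expressing cells loaded with fluo-8 calcium dye were read kinetically (ex 480/em 530) during compound addition, then stimulated with an EC20 of TRH (10 nM final). Enhancement of the Gq-mediated intracellular calcium response was scored.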
# TRPV1 potentiator: enhances activation of the human vanilloid receptor TRPV1; 320,000 compounds, 0.02% hits; potentiation, % at 8.33 µM; AID 540277; TRPV1-expressing cells, Fluo-8 calcium influx, capsaicin EC20 potentiation; in the data active = potentiation above about 80%; inconclusive = between about 30% and that limit; note: 0% is about no effect
#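 Fluo-8 calcium influx in TRPV1-expressing cells, kinetic read (ex 480/em 520 nm). Compound added and read 3 min for agonist activity, followed by capsaicin at EC20 final and 2 min further read for enhancement.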
# The depositor's hits bear a star; ? = inconclusive; · = no result given; ! = not active in a repeat.
SMILES,TRPV1 ag,TRPML1 blocker,TRHR agonist,TRPML1 ag,TRHR enhancer,TRPV1 potentiator
Nc1nc(NCc2ccc(Cl)cc2Cl)c2[nH]cnc2n1,·,·,·,0,·,·
CC(C)(C)c1ccc(C(=O)Nc2cccnc2)cc1,94*,-8,0,0,-13,7
COc1ccc(-c2cc3ccc(O)cc3oc2=O)cc1OC,3,-2,-1,7,31*,13
CCOC(=O)c1c(C)oc2nc(C)nc(NCc3ccccc3OCC)c12,·,28,-1,3,43*,·
Cn1nnnc1Sc1ncnc2scc(-c3ccccc3C#N)c12,·,·,0,·,7,·
COCCn1c2nc(=O)n(-c3ccccc3)c(=O)c-2nc2ccccc21,·,-9,·,59*,·,·
O=C(N/N=C/C=C/c1ccccc1)c1ccccn1,97*,-5,0,1,-7,-3
COc1cc(OC)cc(-c2c(-c3cccs3)c3cc(-c4ccc5cc[nH]c5c4)ccc3n2C)c1,3,-10,0,-1,-4,-2
COc1cccc(/C=C/C(=O)Nc2cccc(C(C)=O)c2)c1OC,90*,13,0,2,-2,-16
O=C(Cc1cccs1)Nc1nc2c(ccc3ccccc32)s1,81*,-1,0,0,4,-5
CCOC(=O)c1c(-c2ccc(Br)cc2)csc1NC(=O)c1ccc(F)cc1,·,-1,-1,-1,3,·
Cc1ccc(S(=O)(=O)Cc2ccc(C(=O)NCCc3ccccc3)o2)cc1,81*,5,-1,-1,-2,-27
COc1ccccc1-c1ccc(/C=C2/C=C(C)OC2=O)o1,1,19,5,2,6,5
CC(=O)Nc1cccc2c1C(=O)N(c1ccccc1C)C2=O,0,6,0,1,-1,17
Cc1cc(C)nc(-n2nc(C)cc2NC(=O)CNCc2ccccc2)n1,0,-6,0,1,6,6
Cc1ccc(C(=O)Nc2cccc(-c3nc4ccccc4o3)c2)c(Cl)c1,·,7,1,1,-3,·
Cc1cc(=O)oc2c(CN3CCCCC3)c(O)c(Cl)cc12,-5,-7,-1,-2,19,-29
COc1cc(OC)c(N(C)C(=O)CCNC(=O)Cn2cnc3ccccc3c2=O)cc1Cl,-19,-4,-1,1,30*!,-14
Cc1cccc(NC(=O)CN(C)C(=O)c2ccc3ccccc3n2)c1C,9,9,0,-1,-1,-20
CCN(CC)C(=O)c1sc(NC(=O)c2nc3ncccn3n2)c(C(=O)OC)c1C,·,-20,-1,1,32*,·
CC(C)(C)c1ccc(NC(=O)COC(=O)c2ccccc2OCC(=O)Nc2ccc(Br)cc2)cc1,·,·,·,1,·,·
CCC(C)c1ccc(S(=O)(=O)Nc2cccnc2)cc1 (stereo not given),7,-4,0,1,10,8
O=S(=O)(c1c(F)cccc1F)N1CCN(S(=O)(=O)c2c(F)cccc2F)CC1,·,·,0,·,3,·
COc1ccc(C(=O)Nc2ccc3ncccc3c2)cc1,91*,-3,0,0,-5,-18
Cc1ccc(OC(C)C(=O)N(C)Cc2ccccc2)c([N+](=O)[O-])n1 (stereo not given),-4,-4,2,-1,39*,-7
SMILES,TRPV1 ag,TRPML1 blocker,TRHR agonist,TRPML1 ag,TRHR enhancer,TRPV1 potentiator
O=C(NNC(=S)Nc1ccccc1)c1cccnc1,-3,30,0,-1,41*,8
Cc1c(F)cccc1NC(=O)CCC(=O)O,0,15,0,0,-2,2
Cc1cccc(C(=O)Nc2sc(C)c(-c3ccccc3)c2C#N)c1,?,-3,2,3,7,-4
CCOC(=O)c1nn(-c2ccc(OC)cc2)c(=O)c2c(NC(=O)Cc3ccccc3)scc12,·,·,0,·,1,·
O=C(Oc1ccc(Br)cc1C(=S)N1CCOCC1)c1ccc([N+](=O)[O-])cc1[N+](=O)[O-],0,-3,0,-2,36*,?
O=c1oc2c3c4c(cc2c(C(F)(F)F)c1CCN1CCOCC1)CCCN4CCC3,17,-26,95*,91*,4,?
CC(OC(=O)c1ccccc1OCCOc1ccccc1)C(=O)Nc1ccc(Br)cc1 (stereo not given),·,·,·,-1,·,·
Cc1ccc(CNCC(O)(c2ccccc2)c2ccc(Cl)cc2)cc1 (stereo not given),2,-9,1,2,0,-8
CCCCOC(=O)Nc1ccc2c(C)cc(=O)oc2c1,-1,-3,0,0,40*,-8
CCCCNC(=O)CN1C(=O)COc2ccc(S(=O)(=O)N3CCCC3)cc21,·,-6,0,0,1,·
Cc1ccc(N2CCN(S(=O)(=O)c3ccc(F)c(C)c3)CC2)c(C)c1,2,-20,1,50*,2,7
CCCCNC(=O)CCc1c(C)nc2c(c(C)nn2-c2ccccc2)c1C,94*,-14,0,2,-3,-1
CC(=O)Nc1ccc(/C=C/c2ccnc3ccccc23)cc1,·,·,·,-1,·,·
COc1ccccc1N1C(=O)C2C(C(=O)c3ccccc3)=NN(c3ccc(C)cc3)C2C1=O (stereo not given),17,4,31*,17,-1,-23
COc1ccc(Br)cc1S(=O)(=O)N1CCN(S(=O)(=O)c2ccc3c(c2)OCCO3)CC1,·,·,0,·,0,·
CCOC(=O)[C@H]1[C@H]2COc3ccc(Br)cc3[C@@H]2N2C(=O)c3cc(Br)ccc3NC(=O)[C@@]12C,83*,2,1,1,-2,25
COc1ccc(-n2c(C)nc(=O)c(-c3ccccc3)c2C)cc1,1,8,0,2,-3,11
COC(=O)C(C(=O)OC)C(C(C)C)C(C(=O)OC)C(=O)OC,5,-11,0,-1,40*,-20
Cc1nc2scc(-c3cccs3)c2c(=O)[nH]1,-3,-10,0,0,-1,4
O=C(NC(=S)Nc1ccc(F)cc1)c1ccc2c(c1)OCCO2,-2,-14,1,4,33*,-15
CN(CC(=O)Nc1ccccc1Sc1ccccc1)C1CCCCC1,21,?,1,60*,14,-11
CCOC(=O)CCC(NC(=O)CCC(=O)NC(CCC(=O)OCC)C(=O)OCC)C(=O)OCC (stereo not given),-3,2,1,1,31*,6
CCOc1ccc(C2CC(c3ccc(OC)cc3)n3ncnc3N2)cc1 (stereo not given),2,15,2,3,1,15
COc1ccccc1Cn1c(=O)c2ccccc2n2c(SCC(=O)N3CCCCC3)nnc12,5,-61*,0,2,-6,-8
